In PubChem BioAssay (NCI):
The panel holds about 79,000 compounds, 15% with a hit somewhere; the sample as a whole holds those more often. The source made the active and inactive calls. Cut-off read from the data, not from the text of the source: active = growth inhibition above about 70%; inactive = the rest.

What was measured:
[1] = NCI Yeast Anticancer Drug Screen. Data for the rad52 strain (AID 147);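 note: 0% = growth of vehicle-treated control cultures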; settings: S. cerevisiae rad52 mutant growth inhibition, hits give high values
How it was run: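 DNA repair-defective yeast; compound exposure; growth scored against vehicle controls.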

[2] = NCI Yeast Anticancer Drug Screen. Data for the wt1 strain (AID 149);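 note: 0% = growth of vehicle-treated wt1 cultures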; settings: S. cerevisiae wt1 strain (SPY 50644) growth inhibition, hits give high values
How it was run: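 Measured: growth of wt1 yeast under compound versus vehicle treatment, reported as inhibition.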

[3] = NCI Yeast Anticancer Drug Screen. Data for the rad50EPP+ strain (AID 151);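 note: 0% = growth of vehicle-treated control cultures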; settings: S. cerevisiae rad50 mutant strain, hits give high values
How it was run: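 rad50EPP+ yeast treated with test compounds. Readout: growth vs vehicle control.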

[4] = NCI Yeast Anticancer Drug Screen. Data for the mgt1 strain (AID 153); settings: S. cerevisiae mgt1 mutant growth inhibition, hits give high values
How it was run: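 Growth inhibition relative to vehicle controls was scored for the mgt1 yeast strain after compound exposure.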

[5] = NCI Yeast Anticancer Drug Screen. Data for the rad50 strain (AID 155);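 note: 0% = growth of vehicle-only cultures of the same strain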; settings: S. cerevisiae rad50 strain growth inhibition, hits give high values
How it was run: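 Growth of the mutant yeast was measured after compound exposure and referenced to vehicle-treated cultures.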

[6] = NCI Yeast Anticancer Drug Screen. Data for the mec2-1 strain (AID 157); settings: S. cerevisiae mec2-1 strain, hits give high values
How it was run: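 Growth inhibition is read against vehicle-treated controls after compound exposure of the mec2-1 yeast strain, which is defective in DNA damage repair or cell cycle control.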

[7] = NCI Yeast Anticancer Drug Screen. Data for the sgs1 mgt1 strain (AID 161);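 note: 0% = growth of cultures given vehicle only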; settings: S. cerevisiae sgs1 mgt1 strain, hits give high values
How it was run: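 Yeast cells carrying a defined DNA-repair defect were exposed to test compounds. Growth inhibition was measured relative to vehicle-treated controls.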

[8] = NCI Yeast Anticancer Drug Screen. Data for the CLN2oe strain (AID 163);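 note: 0% = growth of vehicle-only control cultures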; settings: S. cerevisiae CLN2oe strain, hits give high values
How it was run: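 Compound-treated yeast; growth vs vehicle ctrl = % inhibition. Genetically altered strain (cell-cycle control).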

[9] = NCI Yeast Anticancer Drug Screen. Data for the cln2 rad14 strain (AID 165);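 note: 0% = growth equal to vehicle treated cultures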; settings: S. cerevisiae cln2 rad14 strain, hits give high values
How it was run: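 Growth inhibition, relative to vehicle-treated controls, is the read-out. The test organism is a yeast strain with defined genetic alterations, cln2 rad14.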

[10] = NCI Yeast Anticancer Drug Screen. Data for the bub3 strain (AID 167); settings: S. cerevisiae bub3 mutant strain, hits give high values
How it was run: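 Whole-cell yeast assay. The mutant strain was incubated with compounds, and growth inhibition was determined by comparison with vehicle-treated cells.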

[11] = NCI Yeast Anticancer Drug Screen. Data for the mlh1 strain (AID 171);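 note: 0% = growth of vehicle-treated control cultures of the same strain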; settings: S. cerevisiae mlh1 strain growth inhibition, hits give high values
How it was run: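 Compounds are applied to a genetically altered yeast strain, and its growth is compared with that of vehicle-treated cultures to give percent inhibition.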

[12] = NCI Yeast Anticancer Drug Screen. Data for the sgs1 strain (AID 173);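 note: 0% = growth of vehicle-only control cultures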; settings: S. cerevisiae sgs1 mutant, hits give high values
How it was run: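 Compounds applied to genetically altered yeast; growth compared with vehicle-treated cultures to give % inhibition.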

[13] = NCI Yeast Anticancer Drug Screen. Data for the mlh1 rad18 strain (AID 175); settings: S. cerevisiae mlh1 rad18 strain growth inhibition, hits give high values
How it was run: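 Cells of a genetically altered yeast strain, deficient in DNA damage repair, were treated with compound. Their growth was then compared with that of vehicle-treated cultures to give inhibition.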

[14] = NCI Yeast Anticancer Drug Screen. Data for the rad18 strain (AID 177); settings: S. cerevisiae rad18 mutant growth inhibition, hits give high values
How it was run: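 Compounds are applied to a repair-deficient yeast strain, and growth is compared with that of vehicle-treated cultures to give percent inhibition.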

[15] = NCI Yeast Anticancer Drug Screen. Data for the rad14 strain (AID 159);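 note: 0% = growth of vehicle-treated control cultures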; settings: S. cerevisiae rad14 strain growth inhibition, hits give high values
How it was run: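 Here, inhibition of yeast growth was measured after compound exposure, using a strain with a genetic defect in DNA damage repair and vehicle-treated cultures as the reference.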

[16] = NCI Yeast Anticancer Drug Screen. Data for the wt2 strain (AID 169);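 note: 0% = growth of vehicle-treated yeast cultures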; settings: S. cerevisiae wt2 strain growth inhibition, hits give high values
How it was run: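 Compound exposure of yeast; growth compared with vehicle controls; inhibition reported.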

[17] = at 5.0 µM (retest, dose inferred, filed as 0.5)
[18] = at 50.0 µM (retest, dose inferred, filed as 5.0)

Measured: growth inhibition

Cc1cc(O)c(C(C)C)cc1SC#N
active: [1]; at 100.0 µM 98% | [2]; at 100.0 µM 99% | [3]; at 100.0 µM 89% | [4]; at 100.0 µM 99% | [5]; [17] 91% | [5]; [18] 98% | [5]; at 50.0 µM 89.1% | [5]; at 100.0 µM 98% | [6]; [17] 96% | [6]; [18] 99% | [6]; at 50.0 µM 91.1% | [6]; at 100.0 µM 98% | [7]; [18] 97% | [7]; at 50.0 µM 91.9% | [8]; at 100.0 µM 98% | [9]; [18] 98% | [9]; at 50.0 µM 90.3% | [10]; [17] 72% | [10]; at 11.0 µM 91% | [10]; [18] 98% | [10]; at 50.0 µM 90.5% | [10]; at 100.0 µM 98% | [11]; at 100.0 µM 98% | [12]; at 100.0 µM 98% | [13]; [17] 81% | [13]; [18] 99% | [13]; at 50.0 µM 89% | [14]; at 100.0 µM 98%
inactive: [1]; at 1.2 µM 2% | [1]; at 3.7 µM -12% | [1]; at 11.0 µM 62% | [1]; at 33.0 µM 34% | [2]; at 1.2 µM -15% | [2]; at 3.7 µM 1% | [2]; at 11.0 µM 43% | [2]; at 33.0 µM 36% | [3]; at 1.2 µM -12% | [3]; at 3.7 µM -5% | [3]; at 11.0 µM 1% | [3]; at 33.0 µM 10% | [4]; at 1.2 µM -3% | [4]; at 3.7 µM -13% | [4]; at 11.0 µM 54% | [4]; at 33.0 µM 40% | [5]; at 1.2 µM -24% | [5]; at 3.7 µM -15% | [5]; at 11.0 µM 67% | [5]; at 33.0 µM 19% | [6]; at 1.2 µM -26% | [6]; at 3.7 µM -25% | [6]; at 11.0 µM 68% | [6]; at 33.0 µM 24% | [7]; [17] -5% | [8]; at 1.2 µM 12% | [8]; at 3.7 µM -17% | [8]; at 11.0 µM 68% | [8]; at 33.0 µM 54% | [9]; [17] 65% | [10]; at 1.2 µM 3% | [10]; at 3.7 µM 50% | [10]; at 33.0 µM 34% | [11]; at 1.2 µM -19% | [11]; at 3.7 µM -5% | [11]; at 11.0 µM 58% | [11]; at 33.0 µM 33% | [12]; at 1.2 µM -30% | [12]; at 3.7 µM -24% | [12]; at 11.0 µM 65% | [12]; at 33.0 µM 28% | [14]; at 1.2 µM 12% | [14]; at 3.7 µM 2% | [14]; at 11.0 µM 59% | [14]; at 33.0 µM 40%

CCCCCCC1OCC(O)C(OCCCC)O1 (stereo not drawn)
inactive: [1]; at 1.2 µM -3% | [1]; at 3.7 µM -4% | [1]; at 11.0 µM -2% | [1]; at 33.0 µM -4% | [1]; at 100.0 µM -4% | [2]; at 1.2 µM -4% | [2]; at 3.7 µM -3% | [2]; at 11.0 µM -5% | [2]; at 33.0 µM -8% | [2]; at 100.0 µM -10% | [3]; at 1.2 µM -8% | [3]; at 3.7 µM -4% | [3]; at 11.0 µM 2% | [3]; at 33.0 µM 3% | [3]; at 100.0 µM 50% | [4]; at 1.2 µM -6% | [4]; at 3.7 µM -4% | [4]; at 11.0 µM -4% | [4]; at 33.0 µM -6% | [4]; at 100.0 µM -3% | [5]; at 1.2 µM -5% | [5]; at 3.7 µM -11% | [5]; [17] -15% | [5]; at 11.0 µM -4% | [5]; at 33.0 µM -3% | [5]; [18] 3% | [5]; at 50.0 µM -0.55% | [5]; at 100.0 µM 1% | [6]; at 1.2 µM -2% | [6]; at 3.7 µM -3% | [6]; [17] -11% | [6]; at 11.0 µM -2% | [6]; at 33.0 µM -5% | [6]; [18] -35% | [6]; at 50.0 µM -13.7% | [6]; at 100.0 µM -4% | [15]; at 1.2 µM -5% | [15]; at 3.7 µM -4% | [15]; at 11.0 µM -4% | [15]; at 33.0 µM -3% | [15]; at 100.0 µM 0% | [8]; at 1.2 µM -5% | [8]; at 3.7 µM -3% | [8]; at 11.0 µM -12% | [8]; at 33.0 µM -8% | [8]; at 100.0 µM -7% | [9]; [17] -10% | [9]; [18] 60% | [9]; at 50.0 µM 0.05% | [10]; at 1.2 µM -5% | [10]; at 3.7 µM -6% | [10]; [17] -6% | [10]; at 11.0 µM -8% | [10]; at 33.0 µM -10% | [10]; [18] 15% | [10]; at 50.0 µM -8.05% | [10]; at 100.0 µM -12% | [16]; at 1.2 µM -4% | [16]; at 3.7 µM -5% | [16]; at 11.0 µM -6% | [16]; at 33.0 µM -7% | [16]; at 100.0 µM -7% | [12]; at 1.2 µM -4% | [12]; at 3.7 µM -1% | [12]; at 11.0 µM 0% | [12]; at 33.0 µM 0% | [12]; at 100.0 µM 4% | [13]; [17] 2% | [13]; [18] -4% | [13]; at 50.0 µM -15.8% | [14]; at 1.2 µM -3% | [14]; at 3.7 µM 1% | [14]; at 11.0 µM -1% | [14]; at 33.0 µM -2% | [14]; at 100.0 µM 1%
